For some of these results: Potency and affinity values are given separately.
Columns and labels:
Parameters in all cases: scale not given: direction of the effect not stated beside the values
[1] = molecular target: Protein translocase subunit SecA (Escherichia coli (strain K12)) (UniProt P10408); test: Assay to Identify E. coli SecA ATPase Inhibitors; assay type: functional; settings: 30 µM
[2] = molecular target: T1, Ubiquitin-activating enzyme e1, putative (Leishmania donovani (strain BPK282A1)) (UniProt E9BSI1); test: Leishmania donovani Ubiquitin Activating Enzyme (LdE1); assay type: functional; settings: 30 µM
T1 sequence (whole entry): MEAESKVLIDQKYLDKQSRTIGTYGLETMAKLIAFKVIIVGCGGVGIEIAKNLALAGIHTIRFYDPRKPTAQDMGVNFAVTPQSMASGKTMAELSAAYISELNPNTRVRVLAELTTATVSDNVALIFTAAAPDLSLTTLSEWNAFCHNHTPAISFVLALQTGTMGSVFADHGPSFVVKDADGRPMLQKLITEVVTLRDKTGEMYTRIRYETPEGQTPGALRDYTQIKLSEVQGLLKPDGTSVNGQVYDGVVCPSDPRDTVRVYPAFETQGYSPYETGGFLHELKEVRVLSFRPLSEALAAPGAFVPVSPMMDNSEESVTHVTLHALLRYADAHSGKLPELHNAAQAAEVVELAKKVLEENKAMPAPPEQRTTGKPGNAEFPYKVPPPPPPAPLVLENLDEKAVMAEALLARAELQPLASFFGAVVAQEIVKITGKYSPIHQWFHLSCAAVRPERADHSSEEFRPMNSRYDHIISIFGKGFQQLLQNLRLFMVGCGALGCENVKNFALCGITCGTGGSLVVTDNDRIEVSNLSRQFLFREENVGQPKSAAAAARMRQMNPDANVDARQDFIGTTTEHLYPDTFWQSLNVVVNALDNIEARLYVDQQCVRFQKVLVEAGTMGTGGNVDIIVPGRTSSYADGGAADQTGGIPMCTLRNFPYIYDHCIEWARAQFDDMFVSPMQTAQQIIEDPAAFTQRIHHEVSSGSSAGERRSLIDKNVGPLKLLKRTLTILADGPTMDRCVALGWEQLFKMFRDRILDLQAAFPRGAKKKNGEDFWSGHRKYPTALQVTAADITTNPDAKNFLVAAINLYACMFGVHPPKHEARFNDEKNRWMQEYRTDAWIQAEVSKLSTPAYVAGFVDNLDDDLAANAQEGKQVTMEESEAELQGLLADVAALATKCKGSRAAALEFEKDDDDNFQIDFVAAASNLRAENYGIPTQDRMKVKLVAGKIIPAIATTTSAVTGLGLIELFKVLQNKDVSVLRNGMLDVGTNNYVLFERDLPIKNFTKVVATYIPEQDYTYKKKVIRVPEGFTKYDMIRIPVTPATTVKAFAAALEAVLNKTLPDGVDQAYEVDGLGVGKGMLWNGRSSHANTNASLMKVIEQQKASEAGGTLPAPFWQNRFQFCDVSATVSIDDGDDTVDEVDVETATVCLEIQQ

[3] = molecular target: AMP-activated protein kinase, AMPK (Homo sapiens) (UniProt P54646+O43741+P54619+Q9UGJ0+Q9Y478+Q13131+Q9UGI9); test: AMP-dependent Kinase enzyme assay. An in vitro enzyme assay that detects ADP turnover that is directly proportional to AMPK activity. This uses naive AMPK that is activated during the assay with MK-8722; assay type: functional; settings: 30 µM
[4] = molecular target: Sialic acid-binding Ig-like lectin 9 (Homo sapiens) (UniProt Q9Y336); test: Hs-Siglec9 ALPHAscreen SOP 20170721; settings: 10 µM
[5] = tested on: Trypanosoma cruzi; test: Trypanosoma cruzi phosphomannomutase and mannose-1-phosphate guanylyltransferase assay; assay type: functional; settings: 10 µM
[6] = molecular target: T2, Arginase-2, mitochondrial (Homo sapiens) (UniProt P78540); test: in vitro enzyme assay to detect the production of urea directly proportional to the activity of Arginase II; assay type: functional; settings: 33.3 µM; note: in the data most compounds retested in dose-response had high values
T2 sequence (whole entry): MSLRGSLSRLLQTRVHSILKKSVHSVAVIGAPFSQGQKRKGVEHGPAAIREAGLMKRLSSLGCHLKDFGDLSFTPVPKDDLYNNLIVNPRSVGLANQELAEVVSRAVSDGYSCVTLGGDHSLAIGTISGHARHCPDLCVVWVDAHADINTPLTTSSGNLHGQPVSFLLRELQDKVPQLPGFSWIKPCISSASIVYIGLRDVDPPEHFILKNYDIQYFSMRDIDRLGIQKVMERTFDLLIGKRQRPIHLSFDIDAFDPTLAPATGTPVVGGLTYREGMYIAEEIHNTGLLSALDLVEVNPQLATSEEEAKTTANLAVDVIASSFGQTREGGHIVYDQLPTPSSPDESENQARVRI

[7] = molecular target: T3, Proteasome subunit beta (Trypanosoma cruzi) (UniProt O96673); test: Trypanosoma cruzi proteasome chymotrypsin-like activity (TcProtChymo) assay.; note: in the data most compounds retested in dose-response had high values; assay type: functional; settings: 9.37 µM
T3 sequence (whole entry): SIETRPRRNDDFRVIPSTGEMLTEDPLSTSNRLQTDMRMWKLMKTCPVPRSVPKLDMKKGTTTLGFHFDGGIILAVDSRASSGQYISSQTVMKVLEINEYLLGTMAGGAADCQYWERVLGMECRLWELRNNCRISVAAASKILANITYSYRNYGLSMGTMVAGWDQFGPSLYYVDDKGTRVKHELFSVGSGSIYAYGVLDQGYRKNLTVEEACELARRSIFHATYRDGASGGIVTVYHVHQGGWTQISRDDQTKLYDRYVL

[8] = species: Homo sapiens; test: To identify inhibition of the IFN signalling (Jak-Stat) pathway via expression of an eGFP reporter gene under the control of an IFN-stimulated response element (ISRE) containing MxA promoter.; assay type: functional; settings: 30 µM
[9] = molecular target: T4, Tyrosyl-tRNA synthetase, putative (Trypanosoma cruzi (strain CL Brener)) (UniProt Q4DSP6); test: Trypanosoma cruzi tyrosyl tRNA synthetase (TcYRS) _High Tyrosine SOP; assay type: functional; settings: 30 µM; note: in the data most compounds retested in dose-response had high values
T4 sequence (whole entry): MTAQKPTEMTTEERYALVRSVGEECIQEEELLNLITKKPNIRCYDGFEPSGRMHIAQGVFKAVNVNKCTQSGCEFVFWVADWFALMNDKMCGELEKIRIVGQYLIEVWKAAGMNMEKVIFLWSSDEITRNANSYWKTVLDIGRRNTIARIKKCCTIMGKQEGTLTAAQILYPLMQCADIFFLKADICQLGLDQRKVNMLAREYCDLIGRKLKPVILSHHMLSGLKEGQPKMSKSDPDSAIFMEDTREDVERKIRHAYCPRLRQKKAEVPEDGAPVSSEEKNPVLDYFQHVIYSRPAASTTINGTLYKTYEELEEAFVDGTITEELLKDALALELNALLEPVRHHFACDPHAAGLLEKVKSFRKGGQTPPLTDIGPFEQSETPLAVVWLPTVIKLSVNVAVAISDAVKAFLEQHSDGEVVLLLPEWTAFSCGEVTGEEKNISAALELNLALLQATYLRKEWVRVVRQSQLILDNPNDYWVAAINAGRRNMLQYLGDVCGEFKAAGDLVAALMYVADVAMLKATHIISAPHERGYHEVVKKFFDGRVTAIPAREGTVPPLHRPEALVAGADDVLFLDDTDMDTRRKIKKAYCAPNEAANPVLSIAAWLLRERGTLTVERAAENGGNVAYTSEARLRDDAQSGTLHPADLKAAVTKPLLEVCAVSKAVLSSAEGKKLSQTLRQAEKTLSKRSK

[10] = molecular target: T4, Tyrosyl-tRNA synthetase, putative (Trypanosoma cruzi (strain CL Brener)); test: Trypanosoma cruzi tyrosyl tRNA synthetase (TcYRS) SOP; assay type: functional; settings: 30 µM
[11] = molecular target: Chromo domain-containing protein 1 (Saccharomyces cerevisiae (strain ATCC 204508 / S288c) (Baker's yeast)) (UniProt P32657); test: ScCHD-1 Enzyme Inhibition Assay; assay type: functional; settings: 30 µM; note: in the data most compounds retested in dose-response had high values
Chromo domain-containing protein 1 (Saccharomyces cerevisiae (strain ATCC 204508 / S288c) (Baker's yeast)), sequence (P32657 whole entry, the tested form may be a part): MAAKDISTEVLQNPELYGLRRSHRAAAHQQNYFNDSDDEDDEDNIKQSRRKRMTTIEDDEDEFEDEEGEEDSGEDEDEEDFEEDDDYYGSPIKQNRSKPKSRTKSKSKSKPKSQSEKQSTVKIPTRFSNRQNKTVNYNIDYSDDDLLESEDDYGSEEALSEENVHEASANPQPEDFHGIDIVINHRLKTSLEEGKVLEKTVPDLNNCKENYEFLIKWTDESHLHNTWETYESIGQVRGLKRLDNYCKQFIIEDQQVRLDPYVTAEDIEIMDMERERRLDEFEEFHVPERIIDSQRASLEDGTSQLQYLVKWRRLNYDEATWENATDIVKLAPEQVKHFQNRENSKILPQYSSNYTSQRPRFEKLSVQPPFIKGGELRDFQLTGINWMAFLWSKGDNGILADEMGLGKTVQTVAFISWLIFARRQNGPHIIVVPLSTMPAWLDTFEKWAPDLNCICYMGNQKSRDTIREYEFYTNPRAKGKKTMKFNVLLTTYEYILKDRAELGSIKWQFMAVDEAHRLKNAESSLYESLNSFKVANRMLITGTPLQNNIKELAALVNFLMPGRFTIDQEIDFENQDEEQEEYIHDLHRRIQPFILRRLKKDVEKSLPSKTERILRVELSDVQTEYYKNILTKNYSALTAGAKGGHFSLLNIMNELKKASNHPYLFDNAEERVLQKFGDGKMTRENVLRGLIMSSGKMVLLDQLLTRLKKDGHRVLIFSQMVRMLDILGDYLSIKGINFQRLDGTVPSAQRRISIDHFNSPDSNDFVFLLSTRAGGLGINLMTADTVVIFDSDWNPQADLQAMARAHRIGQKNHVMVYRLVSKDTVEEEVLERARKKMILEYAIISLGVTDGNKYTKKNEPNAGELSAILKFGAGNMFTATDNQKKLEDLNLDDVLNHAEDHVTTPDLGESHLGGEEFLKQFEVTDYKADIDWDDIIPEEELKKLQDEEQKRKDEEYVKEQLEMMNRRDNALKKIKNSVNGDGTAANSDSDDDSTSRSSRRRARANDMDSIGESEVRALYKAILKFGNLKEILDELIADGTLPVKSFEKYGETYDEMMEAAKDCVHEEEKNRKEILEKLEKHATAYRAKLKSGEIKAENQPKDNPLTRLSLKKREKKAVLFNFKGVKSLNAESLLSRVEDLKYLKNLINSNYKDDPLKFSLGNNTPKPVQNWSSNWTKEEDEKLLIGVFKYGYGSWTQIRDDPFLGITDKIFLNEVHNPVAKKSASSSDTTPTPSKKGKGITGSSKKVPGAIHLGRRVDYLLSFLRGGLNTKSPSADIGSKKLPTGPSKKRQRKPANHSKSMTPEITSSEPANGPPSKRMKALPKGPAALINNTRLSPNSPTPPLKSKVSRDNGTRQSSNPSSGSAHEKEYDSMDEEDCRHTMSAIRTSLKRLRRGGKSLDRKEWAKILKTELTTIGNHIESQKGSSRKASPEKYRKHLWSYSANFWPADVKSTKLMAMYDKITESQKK

Sialic acid-binding Ig-like lectin 9 (Homo sapiens), sequence (Q9Y336 whole entry): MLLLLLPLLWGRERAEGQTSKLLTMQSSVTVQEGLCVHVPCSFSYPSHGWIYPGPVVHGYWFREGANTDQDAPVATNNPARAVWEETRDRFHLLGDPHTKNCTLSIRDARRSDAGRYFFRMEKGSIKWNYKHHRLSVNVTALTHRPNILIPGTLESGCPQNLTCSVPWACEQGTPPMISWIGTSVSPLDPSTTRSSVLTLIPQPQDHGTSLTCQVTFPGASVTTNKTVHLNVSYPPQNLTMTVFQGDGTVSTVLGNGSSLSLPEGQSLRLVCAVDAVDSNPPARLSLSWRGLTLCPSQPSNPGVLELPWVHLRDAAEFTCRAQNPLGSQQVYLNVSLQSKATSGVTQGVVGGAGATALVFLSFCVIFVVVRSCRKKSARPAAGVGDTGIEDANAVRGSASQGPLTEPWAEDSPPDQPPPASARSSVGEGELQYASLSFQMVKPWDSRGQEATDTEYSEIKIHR
Protein translocase subunit SecA (Escherichia coli (strain K12)), sequence (P10408 whole entry): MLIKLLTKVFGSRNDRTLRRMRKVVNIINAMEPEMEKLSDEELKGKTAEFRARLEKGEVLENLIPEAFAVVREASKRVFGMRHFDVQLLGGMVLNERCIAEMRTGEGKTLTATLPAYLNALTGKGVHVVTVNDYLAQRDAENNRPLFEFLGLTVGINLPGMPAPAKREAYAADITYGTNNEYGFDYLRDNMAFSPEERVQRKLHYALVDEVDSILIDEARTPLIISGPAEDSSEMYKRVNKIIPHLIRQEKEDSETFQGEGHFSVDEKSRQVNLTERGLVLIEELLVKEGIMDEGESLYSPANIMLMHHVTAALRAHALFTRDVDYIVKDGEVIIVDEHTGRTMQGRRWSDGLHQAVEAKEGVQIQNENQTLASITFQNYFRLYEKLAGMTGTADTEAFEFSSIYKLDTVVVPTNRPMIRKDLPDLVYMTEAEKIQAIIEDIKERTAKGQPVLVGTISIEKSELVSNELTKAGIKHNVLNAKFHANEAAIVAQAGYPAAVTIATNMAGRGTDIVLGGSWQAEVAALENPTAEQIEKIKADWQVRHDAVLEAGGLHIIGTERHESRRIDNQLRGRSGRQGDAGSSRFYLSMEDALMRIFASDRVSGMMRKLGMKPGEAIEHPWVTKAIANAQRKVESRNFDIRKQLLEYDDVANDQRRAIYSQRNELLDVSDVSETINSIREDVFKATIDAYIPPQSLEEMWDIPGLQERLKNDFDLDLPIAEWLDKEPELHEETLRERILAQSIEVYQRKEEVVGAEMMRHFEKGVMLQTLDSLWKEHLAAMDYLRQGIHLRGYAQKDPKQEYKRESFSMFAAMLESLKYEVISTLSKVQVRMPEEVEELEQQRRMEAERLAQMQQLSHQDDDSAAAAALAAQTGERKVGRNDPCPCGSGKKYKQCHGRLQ

Row | SMILES | Percent Effect [1] | Percent Effect [2] | Percent Effect [3] | Percent Effect [4] | Percent Effect [5] | Percent Effect [6] | Percent Effect [7] | Percent Effect [8] | Percent Effect [9] | Percent Effect [10] | Percent Effect [11]
1 | c1ccc(Cn2cc(CNC3CCc4ncnn4C3)cn2)cc1 (stereo not given) | -3.66% | 6.33% | -0.419% | 1.15% | 0.923% | -3.66% | 5.66% | 4.51% | 3.12% | 10.1% | -19.2%
2 | Cc1noc(C)c1CNC(=O)N1CCC(CO)CC1 | -1.26% | 13.7% | -4.05% | 6.04% | 2.18% | -1.2% | 7.62% | 23.9% | 7.29% | 16.1% | -0.505%
3 | COc1ccc(F)c(CN2CCC(c3cc(O)nc(C)n3)C2)c1 (stereo not given) | -8.36% | 23% | -0.897% | -0.78% | 5.93% | -3.94% | 15.3% | 11.7% | 5.38% | 14.3% | -15%
4 | Cc1ccc(N2CCCC(NCc3cscn3)C2)nn1 (stereo not given) | -1.67% | 13.5% | -43.1% | -1.8% | -1.04% | 18.4% | 11.3% | 3.87% | 12.3% | 23.5% | -5.79%
5 | CCN(CC)C(=O)Cn1ccc2cc(NC(=O)C3CC3)ccc21 | -5.06% | 15.8% | -9.59% | 7.96% | 6.39% | -3.06% | 14.9% | 4.68% | 5.39% | 21.9% | -12.7%
6 | CCOCC1CN(Cc2cccc(C#N)c2)Cc2nccn2C1 (stereo not given) | -3.99% | -5.48% | 2.91% | 1.44% | -2.38% | -2% | 12.4% | -1.58% | 4.17% | 3.7% | -1.98%
7 | O=C(CCCOCc1ccccc1)N1CCCC1c1ccccn1 (stereo not given) | -2.89% | 0% | -0.0464% | -0.638% | 2.55% | 7.99% | 5% | -30.4% | 0.493% | 3.8% | -2.69%
8 | Cc1cc(C)cc(C2(C(=O)NC(C)Cn3ccnc3)CC2)c1 (stereo not given) | -2.27% | 25.3% | -10.3% | 0.0554% | 3.31% | -4.56% | 14.3% | -5.91% | 8.37% | 24.1% | -10.8%
9 | COc1ccc(CN(Cc2cncn2C)CC2CCCO2)c(OC)c1 (stereo not given) | -2.55% | 17.6% | 4.23% | -4.44% | -0.79% | 0.696% | 20% | 17.5% | 5.38% | 14.3% | -18.5%
10 | Cc1ccc(N2CCCC(NCc3cccc4c3OCCO4)C2)nn1 (stereo not given) | -2.62% | 16.2% | -11.3% | 0.447% | -1.23% | -2% | 7.39% | -7.93% | 10.3% | 18.5% | -10.3%
11 | CNc1cc2c(nn1)CCN(C(=O)c1ccc(-n3nccc3C)cc1)C2 | -3.9% | 7.79% | -0.653% | -3.32% | 6.56% | -1.9% | 11.4% | 14.4% | 6.67% | 9.41% | -16.2%
12 | COc1ccc(C(=O)N2CCCC(C)C2)cc1F (stereo not given) | -4.09% | 24.3% | -19.3% | -3.4% | 2.17% | -15.6% | 16.2% | 18.6% | 4.43% | 18.5% | -9.54%
13 | CCNc1cc2c(nn1)CCN(C(=O)CC1CCCCC1)C2 | -8.49% | 12.7% | 0.0974% | 9.47% | 1.42% | 3.04% | -0.0819% | -11.3% | 16.3% | 8.86% | -8.44%
14 | CC(C)c1nn(CC(=O)N2CCCCC2)c(=O)c2c1cnn2C(C)(C)C | -2.78% | 11% | -3.21% | -1.33% | -4.31% | 0.455% | 16.5% | 17.3% | 2.15% | 12.5% | -6.96%
15 | Cc1nc(C)n(CC2CCCN(CCCOc3ccccc3)C2)n1 (stereo not given) | -3.18% | 1.27% | 8.34% | 3.65% | -0.718% | 1.07% | -1.37% | -1.23% | 3.12% | 12.7% | -5.2%
16 | CN(Cc1ccco1)[C@@H]1CN(C(=O)c2ccnnc2)[C@@H]2CCCO[C@H]12 | -2.54% | 2.74% | -7.68% | 19.2% | 7.74% | -2.4% | 13.4% | -41.3% | 3.12% | 13.6% | -1.74%
17 | Cc1nc(CN2CCN(C(=O)c3ccn(C)c(=O)c3)CC2)cs1 | -3.89% | 19% | -4.58% | -0.681% | 2.15% | -4.52% | 15.9% | 10.6% | 9.38% | 15.2% | -25.7%
18 | O=C1CC(N(C(=O)c2ccc3c(c2)CCC3)C2CC2)C(=O)N1 (stereo not given) | -3.91% | 7.59% | -5.04% | -3.45% | -8.21% | 4.18% | 5.98% | 25.8% | -0.493% | 1.27% | -6.63%
19 | CCOc1ccccc1C(=O)NS(=O)(=O)c1ccc2c(c1)OCCCO2 | -5.62% | 5.26% | -3.19% | 0.997% | 3.08% | -3.24% | 8.04% | 7.05% | -29.1% | -21% | -8.5%
20 | CCOCCCC(=O)NCCC(=O)N1CCN(c2ccccn2)CC1 | -3.47% | 7.89% | 4.17% | 5.65% | -3.99% | -4.73% | 13.3% | 2.43% | 5.32% | 13% | -4.16%

— ChEMBL document CHEMBL3988442, “University of Dundee, Small-Polar-MMV Screening Library” (2021)
